The values that follow come from publication PMC7819943, “Rice protein-binding microarrays: a tool to detect cis-acting elements near promoter regions in rice”.

Over roughly 39,000 sequences, “fluorescence intensity (a.u.)” has its median near 4,300; the highest 2% begin near 39,000. Shown is part of a subset that was picked to be rich in the highest values.

In this assay the target is T1, OsSMF1 (Oryza sativa, UniProt Q6ZLB0 1-436).
T1 sequence: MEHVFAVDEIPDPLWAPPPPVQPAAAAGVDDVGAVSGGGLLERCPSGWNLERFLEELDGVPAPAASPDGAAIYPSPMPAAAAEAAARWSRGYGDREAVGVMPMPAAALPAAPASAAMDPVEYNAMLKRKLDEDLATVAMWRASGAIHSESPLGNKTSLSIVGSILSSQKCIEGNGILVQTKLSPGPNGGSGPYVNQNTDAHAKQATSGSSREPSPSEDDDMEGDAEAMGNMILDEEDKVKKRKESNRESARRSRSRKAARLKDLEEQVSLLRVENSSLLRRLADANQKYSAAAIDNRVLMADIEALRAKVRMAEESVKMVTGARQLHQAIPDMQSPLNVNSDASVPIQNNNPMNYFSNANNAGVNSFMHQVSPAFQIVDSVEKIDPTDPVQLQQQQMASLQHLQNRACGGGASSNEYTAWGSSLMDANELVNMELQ
As to the kind of experiment: protein-binding microarray (RPBM); PBS, 2% BSA, 51.3 ng/ul salmon testes DNA, 50 uM zinc acetate, 200 nM TF, 25 C, 1 h; high values mean tight binding. The note with it: protein: recombinant; tags: N-terminal polyhistidine and DsRed monomer fusion (pET32a); chain copies: 2; label: CyDye5-dUTP incorporated in the synthesized complementary strand; 3' TTTTT single-stranded linker to array surface; dsDNA, one strand shown. A digest of the protocol: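 Polyhistidine-tagged DsRed fusions of transcription factors, joined at the N-terminus, were expressed in E. coli BL21-CodonPlus and isolated on Ni–NTA. They were incubated at 200 nM for 1 h at 25 °C on a custom Agilent array, double-stranded and BSA-blocked, in PBS with 2% BSA, salmon testes DNA and 50 µM zinc acetate. The binding signal is per-feature fluorescence intensity (arbitrary units) read on an Axon 4000B scanner after washing.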
“GTATCCATTCCTGCAAATCCAAGTTGGCAATTCCGAGGGCCGGAGTCACCTAGTGCAG”: the binding signal was 3340 fluorescence intensity (a.u.).
The figure for “GCGGCGCGACAGCGACAAAGCGCACGCGCGCGGCGAGCTGCGGAGTCACCTAGTGCAG” is 30800 fluorescence intensity (a.u.).
Consider “TAACTTTGGAACAGGCTGATAAGGGTGGATCCTGCGGTTGCGGAGTCACCTAGTGCAG”, for which the binding signal is 3440 fluorescence intensity (a.u.).
Consider “CTGTTTCAGCACCACTGAGTTCGCAGCAAATGACACAAGGCGGAGTCACCTAGTGCAG”, for which the binding signal was 3340 fluorescence intensity (a.u.).
The figure for “CTTCAGGGTCTAGTCTTTTCAAACCATCGGAGTTATCGTCCGGAGTCACCTAGTGCAG” is 3530 fluorescence intensity (a.u.).
The figure for “CCGTCACGGATGACACTTATCTGTGACGGGCTATAGTTGACGGAGTCACCTAGTGCAG” is 4260 fluorescence intensity (a.u.); for “GTCGCGCGCTTGGTGGCTTGCAAGAACCAGCTCCACCGCGCGGAGTCACCTAGTGCAG” it is 3300 fluorescence intensity (a.u.).
The figure for “GATTCGTTGAATACCGTCATTATTGGTGGGTTATCATCATCGGAGTCACCTAGTGCAG” is 3490 fluorescence intensity (a.u.); for “GTGGAGTGCGGTGGACGGAGCGGCGGGGCGGGGCGGTCAGCGGAGTCACCTAGTGCAG” it is 6720 fluorescence intensity (a.u.).
For “AAAGTTTTGCATGCCGCTGTCGAAGTCGGCTTCCGCGTAGCGGAGTCACCTAGTGCAG”, the binding signal was 32300 fluorescence intensity (a.u.).
The figure for “GCCAACGAGGTCGCGTTCGACAAGGTGAAGGACGCCGGCGCGGAGTCACCTAGTGCAG” is 39600 fluorescence intensity (a.u.).
The figure for “GCCTAGCCAGGATCGCCGCCGGCGGCGCCGCCGAGTCACACGGAGTCACCTAGTGCAG” is 33100 fluorescence intensity (a.u.); for “ACGGAGAAGTCCCGAGACCGGCGCCGCCAGGACCGCCACCCGGAGTCACCTAGTGCAG” it is 44400 fluorescence intensity (a.u.); for “TGCAGCAGGAGATCGATCGATCGATCGATCCAACCGAATGCGGAGTCACCTAGTGCAG” it is 3260 fluorescence intensity (a.u.).
The figure for “AGAGAGAGAGAGAGAGAGAGAGAGCTCAGGATCGACGAGACGGAGTCACCTAGTGCAG” is 16900 fluorescence intensity (a.u.).
Turning to “TTAGTGAACGGTGCAACGCGTCAAGGACGAGTCAACGCGCCGGAGTCACCTAGTGCAG”, the binding signal is 4850 fluorescence intensity (a.u.).
The figure for “ACCAACAAGGTCGTCGCCGACGACGCCGACGCCGACGCCGCGGAGTCACCTAGTGCAG” is 27600 fluorescence intensity (a.u.).
The figure for “AACCGAATCCAATCGAGCTCAGGACGAGGCGGAGGAGGAGCGGAGTCACCTAGTGCAG” is 42900 fluorescence intensity (a.u.).
The figure for “TCGGCGCCGCGCCGCGCCACGGAGGGTGTCACGAGACCGCCGGAGTCACCTAGTGCAG” is 4790 fluorescence intensity (a.u.).
As for “TCTCCATAAGAGCACCCACCAACTCAGCCTCTCCTCCCATCGGAGTCACCTAGTGCAG”, the binding signal is 3340 fluorescence intensity (a.u.).
The figure for “CTCCTCCGCCGCCGCCGCTCCCAGCCTGCACGCCGGCCGCCGGAGTCACCTAGTGCAG” is 26200 fluorescence intensity (a.u.); for “GTGCTGTTCCTGCATGTGCATGCATGTATGAGTACGTACGCGGAGTCACCTAGTGCAG” it is 3910 fluorescence intensity (a.u.).
The figure for “TCTCTCTTCACGGGAGGGCAGTGTGGTTTTGGTCGGATTCCGGAGTCACCTAGTGCAG” is 3530 fluorescence intensity (a.u.); for “TAGTAGATCTAGTATTTTATCTTTAGTCCATCTACCGAGCCGGAGTCACCTAGTGCAG” it is 28500 fluorescence intensity (a.u.).
The figure for “GCCGCTACAAACCGTGGGCAAGACGTGTCGCCATGGGAGCCGGAGTCACCTAGTGCAG” is 4560 fluorescence intensity (a.u.); for “CAATTTAATGCTACTTATCTCACATGATGTCTTGGATGTTCGGAGTCACCTAGTGCAG” it is 3980 fluorescence intensity (a.u.); for “ATTTGGGATGTCTTTATCTCATCCAATTAATCCACGGATACGGAGTCACCTAGTGCAG” it is 49200 fluorescence intensity (a.u.).
For the sequence “TGCCAATGTTCCAATTGGTGTTGTCATCTTTGGGTTACCACGGAGTCACCTAGTGCAG”, the binding signal is 14100 fluorescence intensity (a.u.).
The figure for “GGGCACTCGAACCATCTAGTGCAGACGTGGTAACTGGCGCCGGAGTCACCTAGTGCAG” is 5510 fluorescence intensity (a.u.).
The figure for “TCTTATACTAAGATAATAAGATTATATCCTTGTCATCCAACGGAGTCACCTAGTGCAG” is 4430 fluorescence intensity (a.u.).
For “ATATCCATATCAAATTAAGCCAGGTTTGTAATTAATAACTCGGAGTCACCTAGTGCAG”, the binding signal was 9630 fluorescence intensity (a.u.).
On to “CCAAACTAATTAAGACAGCCAACTCACCTCCATCATATAACGGAGTCACCTAGTGCAG”, for which the binding signal is 65500 fluorescence intensity (a.u.).
The figure for “GCCGCCGCTCCCTCCCAATGACCCGCCGGATCTCCTAGTGCGGAGTCACCTAGTGCAG” is 3160 fluorescence intensity (a.u.); for “CCTGCAGCCAGGTCCTCGTATCATAGATGACGACGACTTCCGGAGTCACCTAGTGCAG” it is 4660 fluorescence intensity (a.u.).
The figure for “TACTAGTGTGGACATGTTCCCCTTTTCAGGAAGATGGCAGCGGAGTCACCTAGTGCAG” is 40300 fluorescence intensity (a.u.); for “TTTTGGATTCCCTTTTCATCCATGGATGCATGTGTTCCTTCGGAGTCACCTAGTGCAG” it is 3220 fluorescence intensity (a.u.); for “CGAAGCGGTTCAGGAAGATGGAGCGGCACGTGGCTGCGACCGGAGTCACCTAGTGCAG” it is 5240 fluorescence intensity (a.u.).
Turning to “GGCAGCGACCACGACACGTCGTTGTTCCCTCTGCTCCCGCCGGAGTCACCTAGTGCAG”, the binding signal is 6470 fluorescence intensity (a.u.).
Regarding “CAATCCCACCTCGCGCGATGACTCCGCACCCGCCCCACCTCGGAGTCACCTAGTGCAG”, the binding signal is 7260 fluorescence intensity (a.u.).
The figure for “GACTCCCGCGTGCTCGCCGCGCCGCCCACCGTCACCGCCTCGGAGTCACCTAGTGCAG” is 3230 fluorescence intensity (a.u.); for “TCCCAAACCCCGCGCCGCCTCTTACCGCTTCGCGTCAGCTCGGAGTCACCTAGTGCAG” it is 63900 fluorescence intensity (a.u.); for “GCCACCGCTGCATCATCCCGCCTGTCTGCCTGCGCGCGCCCGGAGTCACCTAGTGCAG” it is 3430 fluorescence intensity (a.u.).
The figure for “GCGCTGCCACGAGTGCCCGCGTCATCCCGTCCCCTCGCACCGGAGTCACCTAGTGCAG” is 6120 fluorescence intensity (a.u.); for “GCACCTCGCAATATCCATGGTCCCCGCTGCCCGTGGACTCCGGAGTCACCTAGTGCAG” it is 41200 fluorescence intensity (a.u.).
